# Potency and affinity values are given separately.
# Tested on: Staphylococcus aureus
# Conditions: Concentration 32 ug.mL-1;; ASSAY_TEST Inhibition of Bacterial Growth; detection method Absorption (OD600); MEDIA CAMHB; plate type 384well; NBS; CORNING #3640; time 18 hr
row,SMILES,Inhibition [%]
1,CCc1nnc2c(=O)n(CC(=O)Nc3cccc(C#N)c3)c3ccccc3n12,13.48
2,COc1cc(OC)c(NC(=O)Cn2nc3c(Oc4ccc(C)cc4)nccn3c2=O)cc1Cl,4.71
3,CCOC(=O)N1CCN(C(=O)CCc2nnc3c4cc(-c5ccc(F)cc5)nn4ccn23)CC1,10.85
4,O=C(Cn1nc2c3sc(N4CCCC4)nc3ncn2c1=O)Nc1cccc(Br)c1,14.01
5,O=C(Cn1nc2nc(Nc3ccc(F)cc3)ccn2c1=O)NCc1ccc(F)cc1Cl,7.6
6,O=C(Cn1nc2n(Cc3ccc(F)cc3)c(=O)c3ccccc3n2c1=O)Nc1ccc2c(c1)OCO2,15.06
7,O=C(Cn1nc2c(Sc3ccccc3)nccn2c1=O)Nc1ccc2c(c1)OCCO2,-4.66
8,COc1cccc(CNC(=O)CSc2nnc3c(=O)n(-c4ccc(F)cc4)ccn23)c1OC,19.94
9,Cc1cc2nn(CC(=O)Nc3cc(F)ccc3C)c(=O)n2c(Nc2ccc(C)c(F)c2)n1,2.63
10,Cc1cccc(Oc2nccn3c(=O)n(CC(=O)N4CCN(c5ccc(F)cc5)CC4)nc23)c1C,3.93
11,COc1ccccc1-n1ccn2c(SCC(=O)Nc3ccc(F)cc3F)nnc2c1=O,-4.28
12,CC(C)c1nnc2c(=O)n(CC(=O)Nc3ccc(C#N)cc3)c3ccccc3n12,-0.41
13,CCOc1ccc(C(=O)CSc2nnc3c(=O)n(-c4ccc(F)cc4)ccn23)cc1,23.03
14,O=C(CSc1nnc2c(=O)n(-c3ccc(Br)cc3)ccn12)Nc1ccc(F)cc1,9.36

# Reference: ChEMBL document CHEMBL4513146, “CO-ADD screening of Karazin Kharkiv National University (Ukraine) compounds”
